Screens (PubChem)
In the library only some 10% were active in any assay of this set; here they are far more common.
ALDH1A1 inh = inhibitors of human aldehyde dehydrogenase 1A1. P00352. Purified ALDH1A1, NADH fluorescence, propionaldehyde substrate. Potency, µM (doses to about 75.3 µM), without a hit: at the top dose activity, negative = inhibition, most hits filed as inhibitors. 220,000 compounds, 7.3% hits. AID 1030;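 note: potency is the fitted concentration of half-maximal effect; plate controls were no enzyme wells and a reference inhibitor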
Target sequence (P00352 whole entry, looked up): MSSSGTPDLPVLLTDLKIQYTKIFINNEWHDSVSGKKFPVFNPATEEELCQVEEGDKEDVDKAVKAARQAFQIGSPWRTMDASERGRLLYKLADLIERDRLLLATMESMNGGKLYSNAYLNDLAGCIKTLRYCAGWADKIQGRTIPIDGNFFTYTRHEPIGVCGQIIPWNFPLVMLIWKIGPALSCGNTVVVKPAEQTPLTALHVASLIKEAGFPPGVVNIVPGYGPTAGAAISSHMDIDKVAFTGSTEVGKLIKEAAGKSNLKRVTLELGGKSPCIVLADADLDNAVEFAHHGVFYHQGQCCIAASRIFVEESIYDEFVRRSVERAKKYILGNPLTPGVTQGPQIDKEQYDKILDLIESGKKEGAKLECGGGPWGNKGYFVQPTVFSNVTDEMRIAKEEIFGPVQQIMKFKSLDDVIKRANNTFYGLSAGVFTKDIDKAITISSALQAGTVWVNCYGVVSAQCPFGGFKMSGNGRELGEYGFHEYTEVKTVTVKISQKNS
HPGD block = inhibitors of human 15-hydroxyprostaglandin dehydrogenase (HPGD) | AID 894 | Potency, µM, inactives show top-dose activity change, negative = inhibition, hits mostly inhibitors | purified HPGD, NADH fluorescence kinetic, PGE2 substrate | 150,000 compounds, 4.3% hits; note: potency is the fitted concentration of half-maximal effect
Target sequence (P15428 whole entry, looked up): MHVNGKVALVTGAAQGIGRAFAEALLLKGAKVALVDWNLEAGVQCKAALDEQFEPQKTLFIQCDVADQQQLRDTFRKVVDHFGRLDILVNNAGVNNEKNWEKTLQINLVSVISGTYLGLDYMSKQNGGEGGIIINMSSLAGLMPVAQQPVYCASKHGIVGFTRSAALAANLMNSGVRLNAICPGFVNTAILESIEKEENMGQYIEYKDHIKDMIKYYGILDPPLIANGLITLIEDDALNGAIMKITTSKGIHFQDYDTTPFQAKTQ
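NADH formation kinetics: reaction with 30 uM PGE2 and 1 mM NAD+ (final), 20 nM enzyme, Tris-HCl pH 8 with Tween 20, after 15 min compound preincubation at room temperature. Fluorescence change, last versus first of five reads.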
KinaseGlo FLuc = Kinase-Glo luciferase inhibition (counter-screen). Q27757. Kinase-Glo luciferase, ATP luminescence, 8 min. Potency, µM (series often up to 38.3 µM), for the others: at the top dose activity change, negative = inhibition, actives largely listed as inhibitors. 200,000 compounds, 0.28% hits; active = well fitted inhibition curve with a large enough effect; inconclusive = small, poorly fitted or top-dose-only effect; note: potency is the fitted concentration of half-maximal effect; nearly all actives have a fitted effect of over 60% in size
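Recombinant Kinase-Glo luciferase, 10 uM ATP (linear range), luciferin; imidazole pH 7.2 / KCl / MgCl2 / Tween / BSA buffer; 8 min RT; luminescence.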
PNC inhibitor = perinucleolar compartment assembly inhibition. PC3M PTB-GFP, PNC prevalence imaging, 16 h; stronger effect = lower value. activity change (PNC), negative = inhibition, % at 10 µM. 140,000 compounds, 3.1% hits;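 active = readout at or below -70, meaning at least 70% loss of cells showing the perinucleolar compartment, a nuclear body marking cancer cells; inconclusive = readout between -30 and a set limit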;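 note: plate controls were DMSO wells for no effect and camptothecin positive control wells for full effect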
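PC3M cells stably expressing PTB-GFP, 750–1000 cells/well, treated 16 h at 37 °C with compound (23 nl of library stock), in duplicate. After paraformaldehyde fixation and Hoechst stain, imaged at 20x; PNC prevalence scored by image analysis.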
Lamin A splicing = modulators of lamin A splicing; HeLa LMNA splicing GFP/RFP minigene ratio, 48 h; Potency, µM (top dose mostly 46.1 µM), for the others: at the highest dose ratio change, negative = inhibition, usual class: inhibitors; 200,000 compounds, 0.01% hits; AID 1487; active = well fitted inhibition curve with a large enough effect in the signal ratio, with a control signal flat, not every such curve was filed as active; inconclusive = small, poorly fitted or top-dose-only effect, or effect the other way, or a change in a side signal; the % refers to the signal ratio; note: potency is the fitted concentration of half-maximal effect
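Read-out is the ratio of GFP to DsRed2 object intensity, acquired by 488 nm laser-scanning cytometry on HeLa lamin A-EGFP minigene reporter cells. Compound incubation 48 hrs at 37 °C in Opti-MEM with 2% FBS; DMSO 0.5% final.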
An asterisk follows results filed as active; ? = inconclusive; . = no result given; [ ] = another dose, or the depositor's remark. Unless noted, calls come from the whole dose curve; as a rule, active = well fitted inhibition curve with a large enough effect (not every such curve was filed as active); inconclusive = small, poorly fitted or top-dose-only effect, or another doubt; inactive = no such curve, though single readings can be large or run the other way. Unless noted, % is set by controls: 0 for no effect and ±100 for the full control effect.

SMILES	ALDH1A1 inh	HPGD block	KinaseGlo FLuc	PNC inhibitor	Lamin A splicing
Cc1ccc2c(c1)N(C(=O)Nc1cccc3c1CCCC3)CCO2	.	.	.	.	6.8%[46 µM]
COc1ccc(S(=O)(=O)Cc2ccc(C(=O)N3CCN(Cc4ccccc4)CC3)o2)cc1	12.6µM*	-16.4%	-2.1%	?	-18.4%
C(=N\Nc1nc(-c2ccccc2)cs1)/c1cccnc1	-12.5%	-14.8%	-1.5%	-21.9	-13.9%
Oc1ccc(Br)cc1-c1cc(-c2ccccc2F)[nH]n1	2.1%	4.47µM*	-3.0%	18.1	-2.0%
O=C(CN1CCN(C2CCCCC2)CC1)Nc1cccc2ccccc12	?	.	2.8%	.	2.0%[46 µM]
CC(=O)N1CCC2(CC1)CCN(c1ncccn1)CC2	-9.4%	-23.7%	0.2%	.	.
CCN1C(=O)/C(=C2/C=Cc3cc(C)ccc3N2CC)N(C)C1=S	?	-0.8%	10µM*	?	-13.8%
CC(C)=CCc1c2c(c3occ(-c4ccc(O)c(O)c4)c(=O)c3c1O)C=CC(C)(C)O2	4.8%[13.5 µM]	-4.5%	-5.1%[7.66 µM]	.	.
CCc1ccccc1NC(=O)c1cc(S(=O)(=O)N(CC)c2ccccc2)ccc1F	.	.	.	.	-7.2%[46 µM]
Cc1nc(-n2nc(C)c(Cc3ccccc3Cl)c2C)sc1C(=O)Nc1ccccc1F	.	.	.	.	4.6%[46 µM]
CCCc1nnc(N2C(=O)c3cccc4cccc(c34)C2=O)s1	?	?	0.9%	20.7	-11.4%
COC(=O)c1ccc(C2/C(=C(/O)c3ccc(OC(C)C)cc3)C(=O)C(=O)N2c2cc(C)on2)cc1 (centres undefined)	1.4%	-16.0%	-2.0%	-13.5	?
O=C1CC(N(Cc2ccc3c(c2)OCO3)C(=O)Nc2ccc(F)cc2)C(=O)N1c1ccccc1 (centres undefined)	2.6%	-12.2%	1.1%	-17.1	-5.4%
CCOC(=O)c1sc(=S)n(-c2cc(F)ccc2F)c1N	20µM*	25.1µM*	1.8%	-6.4	?
CC(C)(C)N1C(=O)[C@H]2[C@H]3[C@H](O)[C@H](O)C/C(=N/OC[C@@H](O)COCc4ccco4)[C@H]3CC[C@@H]2C1=O	11.3%[13.5 µM]	.	.	.	.
CN1CCN(c2ccc(S(=O)(=O)N3CCCCC3)cc2[N+](=O)[O-])CC1	-1.8%	.	-2.0%	.	11.1%[9.22 µM]
Nc1ncnc2c1ncn2[C@H]1O[C@@H](CSCC[C@@H](N)C(=O)O)[C@H](O)[C@@H]1O	-2.6%	.	.	.	.
N#CCCN1CCN(C2=NC(=O)C(=C3CCCCC3)S2)CC1	1.26µM*	?	-8.9%	18.9	?
CN(C)c1ccc(C(=O)OCC(=O)c2cccs2)cc1	7.8%	-11.3%	-0.2%	-113.4*	10.0%
O=C(CSc1nnnn1-c1cccc2c1CCCC2)N1CCCC1	14.1µM*	-23.6%	-3.9%	15.2	-7.1%
CC(C)=NNC(=O)c1c(O)c2ccccc2[nH]c1=O	12.6µM*	.	.	.	.
O=C(NCCCN=C1NS(=O)(=O)c2ccccc21)c1ccc(S(=O)(=O)N2CCCCC2)cc1	14.1µM*	-18.7%	14.8%	?	?
CCCn1c(O)c(N=NC(=O)c2cccnc2)c2cc(Br)ccc21	1.12µM*	.	.	.	.
CCOc1cc(CNC(=O)Cn2c(=O)c3cccn3c3ccc(F)cc32)cc(OCC)c1OCC	.	.	.	.	10.1%[46 µM]
CC(C)CCNC(=O)c1cc(Sc2ccc(F)cc2F)nc2ccccc12	.	.	.	.	-2.9%[46 µM]
SMILES	ALDH1A1 inh	HPGD block	KinaseGlo FLuc	PNC inhibitor	Lamin A splicing
COc1ccc(CCNC(=O)c2ccc(CNS(=O)(=O)c3ccc(C(C)(C)C)cc3)cc2)cc1OC	?	-10.4%	0.1%	?	-7.4%
COc1ccc(CNS(=O)(=O)c2cnc(N)nc2)c(OC)c1	.	.	.	.	-9.2%[46 µM]
COC(=O)c1ccc(OCC2c3cc(OC)c(OC)cc3CCN2C(=O)c2ccc(F)cc2)cc1 (centres undefined)	.	.	.	.	-11.4%[46 µM]
CCc1n[nH]c(=S)n1/N=C/c1cc(Br)c(OC)cc1OC	10.7%	7.94µM*	1.3%	154.3	?
S=C(NCCc1ccccc1)N1CCn2cccc2C1c1cccnc1 (centres undefined)	?	.	0.8%	.	-7.6%[46 µM]
C=CCN1C(=O)NC(c2ccccc2)(C(F)(F)F)S/C1=C(\C#N)c1nnc(N2CCOCC2)n1-c1ccccc1 (centres undefined)	?	-4.9%	-2.2%	32.2	-21.1%
COc1ccc(S(=O)(=O)N2CCC(C(=O)N3CCc4ccccc4C3)CC2)cc1	?	35.5µM*	2.3%	4.9	?
CNC(=O)C1CCN(C(=O)N2CC(C)Oc3ccc(Cl)cc32)CC1 (centres undefined)	.	.	.	.	-14.9%[46 µM]
COc1ccc(CN(Cc2cccnc2)C(=S)NCCc2ccccc2)cc1OC	?	-13.7%	2.3%	-106.3*	-1.7%
N#Cc1cn(-c2ccccc2)nc1-c1ccco1	28.2µM*	-12.5%	-1.3%	-21.1	-1.1%
COc1cc([N+](=O)[O-])ccc1NC(=O)COC(=O)C=C(C)C	-3.5%	.	0.1%	.	.
c1ccc(-c2nn3c(Cn4nnc5ccccc54)nnc3s2)nc1	3.16µM*	7.08µM*	-1.3%	?	10.3%
Cn1cnnc1SCC(=O)Nc1sc2c(c1C(N)=O)CCC2	?	17.8µM*	-5.0%	7.1	-0.8%
CCOC(=O)c1c(NC(=O)Cc2cccs2)sc(C)c1C	12.6µM*	?	-7.5%	4.3	0.2%
CC(C)CCn1cnc2c(oc3nc4c(cc32)CCCC4)c1=O	3.16µM*	.	.	.	.
CCCC1CC(=O)OC1(C)C(=O)CSc1n[nH]c(-c2ccccc2)n1 (centres undefined)	12.6µM*	-19.4%	0.0%	35.6	-1.6%
Cc1cc(NCc2ccncc2)ccc1Br	22.4µM*	.	0.8%	.	.
Cc1ccc(CNC(=O)CN2C(=O)COc3ccccc32)cc1	.	.	.	.	-16.0%[46 µM]
CCN(CC)C(=O)c1cn(-c2ccccc2)nc1-c1ccc2c(c1)OCCO2	-7.7%	.	5.2%	.	.
CCOc1ccc(-n2nnnc2SCC(=O)N2CCOCC2)cc1	-2.3%	-5.9%	-3.2%	?	-7.3%
COc1cccc(-c2csc(N3CCN(Cc4ccccc4)CC3)n2)c1	10µM*	25.1µM*	-1.3%	-14.1	?
Cc1ccc(C2CC(=O)Oc3cc(C)c(Cl)c(C)c32)cc1 (centres undefined)	-12.9%	-16.0%	-1.8%[39.9 µM]	.	.
Cc1cc(C)c(NC(=O)Cn2nc3c(cc2=O)CCCC3)c(C)c1	.	.	.	.	-11.5%[46 µM]
CCOc1cccc(/C=N/NS(=O)(=O)c2ccc(C)c([N+](=O)[O-])c2)c1O	3.98µM*	.	6.0%	.	-11.7%[46 µM]
